# Hits are enriched below; roughly 19% of the tested compounds scored in any of these assays.
# DT40 TDP1 CPT: growth inhibition of DT40 Tdp1-/-;hTDP1 cells with camptothecin (screen for TDP1 inhibitors). chicken DT40 Tdp1-/-;hTDP1 cells + 20 nM CPT, ATP luminescence, 48 h. Potency, µM (top dose mostly 46.2 µM), for inactives: top-dose activity change, negative = growth inhibition, actives largely listed as inhibitors. 420,000 tested, 12% active. AID 686979; also: potency is read from the fitted curve at half-maximal effect; % is scaled to controls: 0 for no effect and ±100 for the full control effect; nearly all actives have a fitted effect of over 55% in size
#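 Chicken DT40 Tdp1-/- cells stably complemented with human TDP1 were seeded at 400 cells/well in medium containing 20 nM camptothecin, exposed to pin-transferred compounds, and grown at 37 °C for at least 48 hr. Viability was read as ATP luminescence.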
# TGFb SMAD3 inh: blocks TGF-b signaling; Potency, µM (doses to about 46.1 µM), for inactives: top-dose activity, negative = inhibition, hits mostly inhibitors; 410,000 tested, 1.2% active; AID 588855; HepG2 CAGA-GFP TGF-b/SMAD3 reporter, GFP fluorescence, 18 h; TGF-beta stimulated, 500 pg/mL final; also: potency is read from the fitted curve at half-maximal effect; % is scaled to controls: 0 for no effect and ±100 for the full control effect; nearly all actives have a fitted effect of over 65% in size
#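 Read-out: total well GFP (ex488/em500-530) summed from mean per-cell fluorescence. Cells: HEPG2 CAGA-GFP, 1% FBS DMEM, 18 h at 37 degrees C with 500 pg/mL final TGF-beta. Unstimulated wells served as the full-inhibition control; stimulated DMSO wells = 0%.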
# IL-1B inflam inh: inhibitors of inflammasome signaling (IL-1 beta secretion); AID 743279; 360,000 tested, 4.7% active; activity change, % at 57.5 µM; THP-1 LPS/ATP IL-1B secretion, AlphaLISA, 16 h; hits give low values; in the data active = activity change below about -50%; inconclusive = mostly about -30% to -49%; also: % is scaled to controls: 0 for no effect and ±100 for the full control effect
#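 THP-1 cells pretreated 1 hr with compounds (up to 57.5 uM final), then stimulated with LPS (250 ng/mL final) plus ATP (1.25 mM final); secreted IL-1B measured by AlphaLISA after 16 hr, decreased signal indicating inhibition.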
# HepG2 tox: HepG2 cytotoxicity, counter-screen for TGF-b inhibitors; Potency, µM (highest dose often 46.1 µM), for the others: top-dose activity change, negative = cytotoxicity, usual class: cytotoxic; HepG2 CAGA-GFP viability, ATP luminescence, 18 h; 410,000 tested, 0.76% active; also: potency is read from the fitted curve at half-maximal effect
#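 CellTiter-Glo luminescence gave cytotoxicity after 18 hours at 37 degrees C. The cells were HepG2 CAGA-GFP in 1% FBS DMEM, stimulated with 500 pg/mL TGF-beta after compound addition. %Activity was normalised to no-cell wells (complete cell-killing) and DMSO (no toxicity), and curves were fitted and classified.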
# ASM inhibitor: blocks human secretory acid sphingomyelinase; P17405; placental ASM, HMU-PC fluorogenic substrate, 60 min; Potency, µM (doses to about 57.5 µM), without a hit: at the highest dose activity change, negative = inhibition, usual class: inhibitors; 340,000 tested, 0.006% active; AID 504937; also: potency is read from the fitted curve at half-maximal effect
# Target sequence (P17405 47-631 limits assumed): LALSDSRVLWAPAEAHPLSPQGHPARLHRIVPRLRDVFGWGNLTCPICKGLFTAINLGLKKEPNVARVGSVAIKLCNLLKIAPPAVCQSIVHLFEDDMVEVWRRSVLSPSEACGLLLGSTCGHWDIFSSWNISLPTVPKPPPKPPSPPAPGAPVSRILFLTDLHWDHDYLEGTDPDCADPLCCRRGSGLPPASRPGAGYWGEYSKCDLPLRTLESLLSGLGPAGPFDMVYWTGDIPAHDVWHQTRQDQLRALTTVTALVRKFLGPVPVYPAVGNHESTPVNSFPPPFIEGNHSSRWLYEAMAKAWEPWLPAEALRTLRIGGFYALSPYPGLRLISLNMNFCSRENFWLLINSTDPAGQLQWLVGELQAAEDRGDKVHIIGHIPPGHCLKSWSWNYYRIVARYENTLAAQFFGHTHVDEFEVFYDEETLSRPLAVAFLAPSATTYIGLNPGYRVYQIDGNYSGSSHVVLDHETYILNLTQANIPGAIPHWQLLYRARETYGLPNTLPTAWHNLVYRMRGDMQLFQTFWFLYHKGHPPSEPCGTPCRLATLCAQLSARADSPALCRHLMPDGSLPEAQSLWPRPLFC
#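 HMU-PC0 cleavage (9 uM final) by human placental ASM, 60 min at 37 °C following 10 min compound exposure at RT; stopped at pH 10, fluorescence Ex 386/Em 447 nm.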
# DT40 TDP1 no CPT: qHTS for Inhibitors of human tyrosyl-DNA phosphodiesterase 1 (TDP1): qHTS in cells in absence of CPT. DT40 Tdp1-/- hTDP1 cells, no CPT, ATP luminescence, 48 h. 420,000 tested, 15% active. Potency, µM (series often up to 46.2 µM), for the others: top-dose activity change, negative = growth inhibition, usual class: inhibitors. AID 686978, 2013; also: potency is read from the fitted curve at half-maximal effect; % is scaled to controls: 0 for no effect and ±100 for the full control effect; nearly all actives have a fitted effect of over 55% in size
#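 Stably hTDP1-transfected Tdp1-null chicken DT40 cells were treated with library compounds minus camptothecin and grown for at least 48 hr at 37 °C, after which cellular ATP was quantified by luminescence.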
# Starred values were filed as active, the others as inactive; ? = inconclusive; nt = not tested or not shown; [ ] = another dose, or the depositor's remark. Unless noted, calls follow the shape of the dose curve; as a rule, active = well fitted curve in the direction sought with a large enough effect; inconclusive = small, poorly fitted or top-dose-only effect, or another doubt; inactive = no such curve, though single readings can be large; an effect the other way counts as inactive or inconclusive.
SMILES,DT40 TDP1 CPT,TGFb SMAD3 inh,IL-1B inflam inh,HepG2 tox,ASM inhibitor,DT40 TDP1 no CPT
COc1cc2nc(C3CC3)n(NC(=O)c3ccc(Cl)cc3)c(=O)c2cc1OC,?,-15.1%,22.8,-8.0%,-5.7%,23.1µM*
Cc1ccc(S(=O)(=O)Cn2nnnc2C(c2ccc(F)cc2)N2CCCCC2)cc1 (stereo not drawn),?,-3.4%,-0.6,-25.3%,8.9%,23.1µM*
Cn1c(CC(=O)Nc2ccc(Cl)cc2)nnc1SCC(=O)N1CCOCC1,15.2%,0.4%,4.0,-0.9%,-2.9%,-17.6%
Cc1cccc(NC(=O)c2ccc3c(Cl)c4c(nc3c2)CCCC4)n1,?,?,-21.8,5.7%,-6.7%,20.6µM*
CCCc1cc(=O)n2nc(N3CCC(C(=O)N4CCN(c5cccc(OC)c5)CC4)CC3)sc2n1,11.6µM*,?,?,-23.2%,-0.6%,5.8µM*
CCOc1ccc(CCNC(=O)c2cc3sccc3n2C)cc1OCC,16.4µM*,-12.2%,-5.8,-11.2%,-1.9%,10.3µM*
Cc1cccc(C2NC(=O)c3ccccc3N2)c1 (stereo not drawn),3.26µM*,?,0.0,-1.2%,115.8%,5.17µM*
COc1ccc(-c2ccc3c(c2)S(=O)(=O)c2cccc(C(=O)O)c2C3=O)cc1OC,-4.6%,-5.8%,20.7,-2.8%,-3.6%,12.0%
CCOc1ccc(C2C(C#N)=C(C)NC3=C2C(=O)c2ccccc23)cc1 (stereo not drawn),20.6µM*,0.0%,7.4,-3.2%,-18.6%,14.6µM*
CC(=O)Nc1cccc(-c2cnc(NC(C)=O)cn2)c1,-23.0%,-0.2%,-6.4,-84.5%,nt,-18.7%
O=C(O)c1cc(S(=O)(=O)Nc2cccc(Oc3ccccc3)c2)ccc1Br,-1.0%,1.1%,67.1,1.5%,12.2%,7.7%
Cc1ccc(-c2nc(Cn3c(SCc4ccc(F)cc4)nc4cccnc43)c(C)o2)cc1,0.731µM*,-22.6%,nt,-11.6%,nt,0.82µM*
O=C1c2ccccc2S(=O)(=O)c2cc(C(=O)N3CCN(c4ccc(Cl)cn4)CC3)ccc21,2.8%,-14.1%,?,-2.2%,-13.1%,-11.0%
COc1ccc(C(=O)N(C)CCCC2CCCC2)cc1OC1CCN(C(C)=O)CC1,?,3.2%,2.2,13.2%,1.1%,16.4µM*
O=C(Oc1ccc([N+](=O)[O-])cc1)C1CC(=O)N(c2ccc3c(c2)OCCO3)C1 (stereo not drawn),0.7%,-1.2%,5.5,-19.2%,-1.8%,3.4%
O=C(CCNS(=O)(=O)c1ccccc1C(F)(F)F)NCCCN1CCOCC1,-10.7%,-1.0%,4.9,-0.2%,4.8%,10.2%
CCOC(=O)C1(Cc2cccc(F)c2)CCN(Cc2cnc(C)s2)CC1,25.9µM*,5.2%,8.8,1.8%,-3.7%,23.1µM*
CCC1CSC(Nc2ccc(C(=O)/C=C/c3ccc(OC)c(OC)c3)cc2)=N1 (stereo not drawn),?,?,-93.5*,-13.1%,82.1%,13µM*
CC(O)CN(CC(C)O)c1ccc2c(c1)Cc1cc([N+](=O)[O-])ccc1-2 (stereo not drawn),18.4µM*,29.8%,?,-9.0%,?,14.6µM*
CC(=O)/C(=N/Nc1ccccc1)N1CCOCC1,-17.3%,24.9%,-12.1,-9.9%,-0.5%,-5.4%
C=C1CCC(OC(C)=O)/C(C)=C/CC2[C@H]1CC2(C)C (stereo partly drawn),-19.7%,nt,nt,nt,nt,-12.4%
CCOC(=O)C1=C(O)c2ccccc2C(=O)/C1=C\c1ccc(CC)cc1,20.6µM*,-6.4%,?,-52.8%,3.2%,20.6µM*
COc1ccc(CNc2nc(NCc3ccc(OC)c(OC)c3)n(C(=O)c3cccs3)n2)cc1OC,16.4µM*,-20.7%,?,4.7%,-15.7%,14.6µM*
CC[N+](CC)(CC)c1ccc(/C=C/c2ccnc3ccccc23)cc1,0.398µM*,2.51µM*,nt,-75.8%,nt,0.316µM*
CCc1cccc(C)c1NC(=S)NCC(c1cccnc1)N(C)C (stereo not drawn),-6.0%,-2.1%,-6.3,-28.5%,6.9%,-4.1%
SMILES,DT40 TDP1 CPT,TGFb SMAD3 inh,IL-1B inflam inh,HepG2 tox,ASM inhibitor,DT40 TDP1 no CPT
CC1O[C@@H](O[C@H](C)CC[C@@H](C)O)C(O)C[C@H]1O (stereo partly drawn),10.2%,4.8%,20.3,-2.3%,-0.1%,1.2%
COc1ccc(NC(=O)COC(=O)CCCC2=NS(=O)(=O)c3ccccc3N2)cc1Cl,2.0%,5.7%,-16.9,-1.8%,-0.3%,25.5%
CCOC(=O)[C@]12CCC=C1N(Cc1ccc3c(c1)OCO3)C(=O)[C@H](CC(=O)N1CCOCC1)C2,-13.8%,nt,15.1,nt,nt,-2.5%
COc1cccc(Nc2nc3c(S(=O)(=O)c4cc(C)ccc4C)nnn3c3ccsc23)c1,-24.5%,-0.3%,nt,-11.3%,nt,?
Cc1cc(F)ccc1NC(=O)C1CCCN(S(=O)(=O)c2ccc3c(c2)CCCC(=O)N3)C1 (stereo not drawn),nt,0.4%,nt,-7.6%,nt,nt
O=C(C[n+]1cc(Br)cc(Br)c1)c1cccc([N+](=O)[O-])c1,0.0%,-9.7%,-11.3,20.2%,-0.7%,-14.7%
CCOC(=O)N1CCC(N(C(=O)Nc2ccc(CC)cc2)C(C)CC)CC1 (stereo not drawn),?,-23.1%,-8.0,4.5%,0.1%,23.1µM*
O=C(NCc1cccc(Cl)c1)C1Cc2c(-c3cccc(F)c3)ccnc2O1 (stereo not drawn),20.6µM*,-1.9%,-9.7,-22.7%,nt,25.9µM*
COC(=O)c1c(-n2c(C)cc(C=O)c2C)sc2c1CCCC2,?,-4.5%,-63.2*,1.5%,-3.0%,22.4µM*

# Assay outcomes: PubChem, National Center for Advancing Translational Sciences (NCATS)
